# Measured values taken from PubChem BioAssay AID602440 (Sanford-Burnham Center for Chemical Genomics, 2012).
# Hit rate of the full screen: of about 360,000 compounds, about 2,300 (0.64%) were called active. Only a selection was taken, and actives are over-represented in it overall. A number with no mark means an inactive call. No stated cut-off is given here; in the data, active means inhibition mostly above about 40% (no sharp cut-off); inactive means mostly below about 27%.
# Target: Sentrin-specific protease 8 (Homo sapiens) (UniProt Q96LD8)
# Sequence (Q96LD8 whole entry, looked up): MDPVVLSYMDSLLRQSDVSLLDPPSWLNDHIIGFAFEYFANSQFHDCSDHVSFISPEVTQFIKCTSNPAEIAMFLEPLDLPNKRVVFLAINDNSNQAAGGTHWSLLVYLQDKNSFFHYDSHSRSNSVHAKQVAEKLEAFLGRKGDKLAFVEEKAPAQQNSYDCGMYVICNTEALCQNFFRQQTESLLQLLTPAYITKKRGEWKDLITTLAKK
# Assay: human SENP8 protease inhibitors, primary screen, biochemical, fluorescence, Nedd8 protein substrate, uHTS (AID 602440)
# Settings: recombinant SENP8, Nedd8 substrate fluorescence; at 20 µM; stronger effect = higher value
row,SMILES,inhibition
1,O=C(NCc1ccco1)/C(=C/c1cccc([N+](=O)[O-])c1)NC(=O)c1ccco1,15.2%
2,COCCCNC(=O)CNC(=S)N(Cc1cc(OC)c(OC)c(OC)c1)C1CCCC1,4.9%
3,CCc1cccc(C)c1NC(=O)COC(=O)Cc1ccsc1,-35.2%
4,COc1ccc(-c2c(C)nn3c(N4CCC(C(=O)N5CCCCC5)CC4)cc(C)nc23)cc1OC,-21.1%
5,CCc1ccccc1NC1c2ccccc2C(=O)N1c1cccnc1 (centres undefined),41% (active)
6,COc1ccc(NC(=O)CN(C)C(=O)c2ccc(NC3CC3)c([N+](=O)[O-])c2)cc1,33.7%
7,Cc1cc(C)nc(N2C(=O)CC(Cc3ccccc3)C2=O)n1 (centres undefined),2.8%
8,COc1ccc(-c2nnco2)cc1OC,41.5% (active)
9,O=C(Cc1ccccc1)NC(=S)Nc1ccc(N2CCCCC2)cc1,42.1% (active)
10,NCCCCC(C(=O)O)N(C(=O)OCc1ccccc1)C(=O)OCc1ccccc1 (centres undefined),15.2%
11,CC(C)(C)CN1CCNC(=O)C1CC(=O)NC1Cc2ccccc2C1 (centres undefined),-47.4%
12,O=P(O)(CP(=O)(c1ccccc1)c1ccccc1)c1ccccc1O,41.1% (active)
13,O=C1NC(=O)C2C1C(c1ccc([N+](=O)[O-])cc1)=NN2Cc1ccccc1 (centres undefined),-27.9%
14,CCCCNC(=O)C[C@@H]1C[C@@]2(C(=O)OC)CC(C)(C)CC=C2N(Cc2ccco2)C1=O,6%
15,CCn1cc(C(=O)NCC(=O)NC(C)(C)CO)c(=O)c2cc3c(cc21)OCO3,-75.3%
16,Cc1cc2c(cc1C)N(C(=O)CN1C(=O)c3ccccc3C1=O)C(C)(C)c1ssc(=S)c1-2,41.6% (active)
17,O=C1CCCC(O)=C1N=Nc1ccc2ncsc2c1,7.1%
18,Cc1ccc(C(=O)N/C(=C/c2ccc(-c3cccc([N+](=O)[O-])c3)o2)C(=O)NCCCN(C)C)cc1,51.7% (active)
19,CS(=O)(=O)N(CC(=O)N1CCc2ccccc2C1)c1ccc(Br)cc1,6.5%
20,COc1ccc2c(Cl)c(-c3nnco3)sc2c1,-37.1%

row,SMILES,inhibition
1,O=C(O)c1cc(S(=O)(=O)Nc2ccc3cn[nH]c3c2)ccc1Br,-90.8%
2,NC(=O)c1ccc(N2CCOCC2)nc1,10.6%
3,O=C(/C=C/c1ccc([N+](=O)[O-])o1)NNC(=O)c1ccc(F)cc1,19.8%
4,COc1ccccc1C1SCCN1C(=O)c1ccc([N+](=O)[O-])cc1 (centres undefined),8.4%
5,O=C1[C@@H](c2ccccc2)[C@@H](c2ccccc2)N1c1cccnc1,-26.4%
6,CCOC(=O)c1ccc2c(c1)nc(C)n2CC,17.4%
7,O=C(NCCN1CCOCC1)C1CCN(S(=O)(=O)c2ccccc2)CC1,18%
8,COc1ccc(S(=O)(=O)Nc2ccc3cn[nH]c3c2)cc1[N+](=O)[O-],45.4% (active)
9,CC(C)(C)NC(=O)C(CCc1ccccc1)n1c(=O)c(-c2ccccc2)nc2ccccc21 (centres undefined),-332%
10,CCCCCCCCCCCCCCCC(=O)OC/C=C(C)/C=C/C=C(C)/C=C/C1=C(C)CCCC1(C)C,40.9% (active)
11,CCOC(=O)c1[nH]c(C)c(C(=O)OCC(=O)N2c3ccccc3CC2C)c1C (centres undefined),31.3%
12,COc1cccc(NC(=O)CN(C)CC(=O)c2c(N)n(Cc3ccccc3)c(=O)n(C)c2=O)c1,0.5%
13,COc1ccc(C(=O)NN2C(=O)C3C(c4ccccc4)C=CC(c4ccccc4)C3C2=O)cc1 (centres undefined),7%
14,Cc1ccc(CN2CCCOCCS2(=O)=O)cc1,13.5%
15,O=C1NC(c2ccccc2)CCC1(Cl)Cl (centres undefined),14.1%
16,O=C(Cn1cc(-c2nnnn2-c2ccc(Cl)cc2)c(=O)c2ccccc21)c1ccccc1,26.2%
17,O=C(/C=C/c1cccs1)NCc1cccnc1,-2.1%
18,CCc1nnc(NC(=O)CSc2nc3ccccc3c(=O)n2CCCOC)s1,23.2%
19,Cc1c(NC(=O)Nc2cccc([N+](=O)[O-])c2)c(=O)n(-c2ccccc2)n1C,9.3%
20,COc1ccc(S(=O)(=O)N/N=C\c2ccc(OC)c(COc3ccc(C)cc3[N+](=O)[O-])c2)cc1,10.6%

row,SMILES,inhibition
1,COC(=O)CCCC1=CC2=C(c3ccccc3)C(=O)C(C)(OC(=O)C3CCCC3)C(=O)C2=CN1c1ccc(OC)cc1 (centres undefined),-154%
2,CN=C(Nc1cccc(S(=O)(=O)N2CCOCC2)c1)c1ccccc1,9.5%
3,O=P(O)(CP(=O)(c1ccccc1)c1ccccc1)c1ccccc1,10.2%
4,COc1ccc(C(C(=O)NC2CCCCC2)N(C(=O)Cc2c[nH]c3ccccc23)c2ccccc2)cc1OC (centres undefined),-12.6%
5,COCCNc1nc(-n2nc(C)cc2C)nc2sc3c(c12)CCCC3,-415%
6,CC1CCCC(N2CCN(C(=O)c3ccc(F)cc3)CC2)C1 (centres undefined),7.2%
7,COC(=O)CN1C(=O)C(C)(C)Oc2ccc(C(=O)Nc3cccc(OC)c3)cc21,1.3%
8,Nn1cnnc1N/N=C/c1cc([N+](=O)[O-])c(Cl)cc1Cl,51.7% (active)
9,CCOc1ccc(NC(=O)CCNC(=O)c2ccc(Br)cc2)cc1,0.3%
10,COc1cccc(CC2(CO)CCCN(Cc3ccc(OC(F)F)cc3)C2)c1 (centres undefined),10.3%
11,CN(C)c1nc(NN)nc(Nc2ccc(F)cc2)n1,12.3%
12,Cc1cc(C)cc(NC(=O)NC2CCCCCCC2)c1,1.8%
13,CCN(CC)CCN(C)C(c1ccnc2ccccc12)c1nnnn1-c1ccc2c(c1)OCCO2 (centres undefined),7.5%
14,COc1cccc(N2C(=O)CC(N3CCc4ccccc4C3)C2=O)c1 (centres undefined),11.5%
15,OC(COCC1COc2ccccc2O1)CN1CCN(c2ccc(F)cc2)CC1 (centres undefined),16.7%
16,Cc1n[nH]c(C)c1S(=O)(=O)N1CCCC(C(=O)Nc2ccc(Br)cc2)C1 (centres undefined),13.4%
17,CN(C)c1ccc(S(=O)(=O)NCC(=O)NCC2CCCCC2)cc1[N+](=O)[O-],11.6%
18,CCc1ccccc1NC(=O)[C@@H]1CCC(=O)N1C1OC(=O)c2c1ccc(OC)c2OC (some centres undefined),58.1% (active)
19,O=[N+]([O-])c1c(NCCO)cc(Sc2nc3ccccc3s2)c2nonc12,75.9% (active)
